# From PubChem BioAssay AID1159577 (Broad Institute, 2015)
# Screen size: about 1,300 compounds; about 240 (18%) were called active. Another 8% or so got no clear call; they are omitted. Only a sample is shown. Potency and affinity values are given separately. Unmarked numbers belong to inactive results. How the calls were made is not given here.
# Assay: toxicity to human hepatoma HepG2 cells – cell-based, cherry-picked samples, cytotoxicity control, dose response (AID 1159577);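 further: 0% = neutral control wells and -100% = positive control wells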
# Details: HepG2 cytotoxicity counterscreen, plate reader; series mostly up to 19.5 µM; activity change, negative = cytotoxicity: at the top concentration
row,SMILES,"activity change, negative = cytotoxicity"
1,COc1ccc(C#Cc2ccc3c(c2)[C@@H]2[C@@H](CCN2C(=O)C2CC2)[C@H](CO)N3)cc1,-15%
2,COCC(=O)N1CC2(C1)CN(Cc1cccc(Cl)c1)[C@@H](CO)c1[nH]c3cc(OC)ccc3c12,8.31%
3,CCC(=O)Nc1ccc2c(c1)OC[C@H](C)N(Cc1ccccn1)C[C@H](C)[C@H](OC)CN(C)C2=O,-6.77%
4,CN(C)CC#Cc1cccc(-c2nc(C(=O)N[C@@H]3CCN(Cc4ccccc4)C3)cc3c2[C@H](CCO)N(S(=O)C(C)(C)C)C3)c1 (some centres undefined),-9.7%
5,COc1ccc(C#Cc2ccc3c(c2)O[C@@H](CN(C)S(=O)(=O)c2ccccc2F)[C@@H](C)CN([C@@H](C)CO)S3(=O)=O)cc1,18.1%
6,COc1ccc2c3c([nH]c2c1)[C@H](CO)N(Cc1cc(F)ccc1F)CC31CCN(C(C)=O)CC1,-5.87%
7,CN1C[C@H]2[C@@H](c3ccccc31)[C@H](CO)N2Cc1ccccc1F,2.08%
8,COc1cccc(NC(=O)N2[C@@H](CO)[C@@H](c3ccccc3)[C@@H]2CNCC(C)C)c1,-22.2%
9,C[C@H](CO)N1C[C@H](C)[C@H](CN(C)C(=O)Nc2ccc(F)cc2)Oc2cc(/C=C/c3ccccc3)ccc2S1(=O)=O,-7.91%
10,Cc1ccc(-c2ccc3c(c2)O[C@@H](CN(C)Cc2cccnc2)[C@@H](C)CN([C@@H](C)CO)S3(=O)=O)cc1,-31.1%
11,C[C@H](CO)N1C[C@H](C)[C@H](CN(C)C(=O)Nc2cc(F)ccc2F)Oc2cc(/C=C/c3ccccc3)ccc2S1(=O)=O,-14.4%
12,C[C@@H]1CN([C@H](C)CO)S(=O)(=O)c2ccc(-c3ccncc3)cc2O[C@H]1CN(C)Cc1ccc(Oc2ccccc2)cc1,6.58%
13,CCS(=O)(=O)N1CCC2(CC1)CN(Cc1ccc3c(c1)OCO3)[C@H](CO)c1[nH]c3cc(OC)ccc3c12,12.4%
14,CCC(=O)N1[C@H](CO)[C@@H](c2ccccc2-c2cccc(C)c2)[C@@H]1C#N,-26.1% [at 21 µM]
15,COc1ccccc1CNC(=O)C[C@H]1C[C@@H]2c3cc(NC(=O)Nc4ccc(C(F)(F)F)cc4)ccc3O[C@@H]2[C@@H](CO)O1,-0.188%
16,CO[C@H]1CN(C)C(=O)c2cc(NC(=O)C3CC3)ccc2OC[C@H](C)N(Cc2cccc(F)c2)C[C@H]1C,1.64%
17,O=C(c1ccccc1)N1CC[C@@H]2[C@@H](CO)Nc3ccc(-c4ccc(F)cc4)cc3[C@@H]21,5.88% [at 21 µM]
18,COc1ccc(C#Cc2ccc3c(c2)O[C@@H](CN(C)C(=O)Nc2cccc(OC)c2)[C@@H](C)CN([C@@H](C)CO)S3(=O)=O)cc1,17.5%
19,Cc1ccccc1S(=O)(=O)N1[C@H](CO)[C@@H](c2ccc(C#CC3CCCCC3)cc2)[C@@H]1C#N,8.7%
20,COCC(=O)N1CC2(C1)CN(Cc1cc(F)ccc1F)[C@H](CO)c1[nH]c3cc(OC)ccc3c12,-3.42%
21,CO[C@@H]1CN(C)C(=O)c2ccc(NC(=O)c3nc4ccccc4s3)cc2OC[C@@H](C)N(Cc2cccnc2)C[C@H]1C,-15.2%
22,CO[C@@H]1CN(C)C(=O)c2ccc(NC(=O)c3nc4ccccc4s3)cc2OC[C@H](C)N(Cc2cccnc2)C[C@@H]1C,3.62%

row,SMILES,"activity change, negative = cytotoxicity"
1,CO[C@@H]1CN(C)C(=O)c2cc(NC(=O)c3nc4ccccc4s3)ccc2OC[C@@H](C)N(Cc2ccccc2)C[C@H]1C,5.97%
2,CO[C@@H]1CN(C)C(=O)c2ccc(NC(=O)c3nc4ccccc4s3)cc2OC[C@H](C)N(Cc2ccncc2)C[C@@H]1C,13.8%
3,CC(=O)N1CC[C@@H]2[C@@H](CO)Nc3ccc(C#Cc4ccccc4F)cc3[C@@H]21,12.8% [at 21 µM]
4,C/C=C/c1ccc([C@@H]2[C@@H](CO)N(CC3CCCC3)C23CN(S(=O)(=O)CC)C3)cc1,-6.49%
5,COc1ccccc1CN1C[C@@H](C)[C@H](OC)CN(C)C(=O)c2ccc(NC(=O)Nc3ccccc3OC)cc2OC[C@H]1C,-18.3%
6,C[C@@H]1CN([C@H](C)CO)C(=O)c2cccc(NC(=O)CCCCCC(=O)Nc3ccccc3N)c2O[C@@H]1CN(C)S(=O)(=O)c1ccccc1,-16.8% [at 21 µM]
7,Cc1ccccc1S(=O)(=O)N1[C@H](C#N)[C@@H](c2ccc(C#CC3CC3)cc2)[C@@H]1CO,-1.66%
8,C[C@H](CO)N1C[C@H](C)[C@@H](CN(C)C(=O)c2ccc(F)cc2)Oc2ncc(/C=C/c3ccccc3)cc2C1=O,27.8%
9,C[C@@H]1CN([C@@H](C)CO)S(=O)(=O)c2ccc(C#CC3(O)CCCC3)cc2O[C@H]1CN(C)C(=O)c1ccccc1,23.2%
10,CN1c2ccc(-c3cccc(F)c3)cc2[C@@H]2[C@@H](CCN2C(=O)C2CC2)[C@@H]1CO,11.9%
11,N#C[C@H]1[C@@H](c2ccccc2-c2ccccc2F)[C@@H](CO)N1C(=O)C1CCOCC1,16%
12,CO[C@@H]1CN(C)C(=O)c2ccc(NC(=O)Nc3ccc(C(F)(F)F)cc3)cc2OC[C@@H](C)NC[C@@H]1C,-17.8% [at 21 µM]
13,CO[C@H]1CN(C)C(=O)c2ccc(NC(=O)Nc3ccc(C(F)(F)F)cc3)cc2OC[C@H](C)NC[C@H]1C,-23.7%
14,CO[C@@H]1CN(C)C(=O)c2ccc(NC(=O)Nc3ccc(C(F)(F)F)cc3)cc2OC[C@H](C)NC[C@H]1C,-28.1%
15,CO[C@H]1CN(C)C(=O)c2ccc(NC(=O)Nc3ccc(C(F)(F)F)cc3)cc2OC[C@@H](C)NC[C@@H]1C,-22.1%
16,Cc1ccc(-c2ccccc2[C@H]2[C@@H](C#N)N(C(=O)NC3CCCC3)[C@H]2CO)cc1,9.07% [at 21 µM]
17,COc1ccc(S(=O)(=O)N(C)C[C@@H]2Oc3cc(-c4ccccc4OC)ccc3S(=O)(=O)N([C@H](C)CO)C[C@H]2C)cc1,10.8%
18,CCCC(=O)Nc1ccc2c(c1)OC[C@H](C)N(Cc1ccc(-c3ccccn3)cc1)C[C@H](C)[C@H](OC)CN(C)C2=O,19.9%
19,CO[C@@H]1CN(C)C(=O)c2ccc(NC(=O)C3CC3)cc2OC[C@@H](C)N(Cc2cccc(F)c2)C[C@H]1C,-15.8%
20,CCC(=O)Nc1ccc2c(c1)C(=O)N(C)C[C@H](OC)[C@H](C)CN(Cc1cccc(F)c1)[C@@H](C)CO2,-7.08%
21,COc1ccc(CN(C)C[C@@H]2OCc3cn(nn3)CCCC(=O)N([C@H](C)CO)C[C@H]2C)cc1,9.36%
22,COc1ccccc1CN1C[C@@H](C)[C@H](OC)CN(C)C(=O)c2cc(NC(=O)Nc3ccccc3OC)ccc2OC[C@H]1C,-9.22% [at 21 µM]
